# Measured values published in PubChem BioAssay (NCATS).
# Records with an inconclusive call do not appear. Activity calls are given as the source filed them. The call rests on the fitted dose curve. Numbered stars: 1 amine (or outer) side, 2 acyl side, 3 side chain; on linkers, the order of the positions; unused ones are H or OH. Bridge positions count the residues as written; N and C are the ends. Square brackets hold non-standard residues; d marks the D form. Peptide text beside a SMILES is read from it. * marks the point of attachment. ξ: configuration not given here. ξhTyr(3S-OH,4S-OH,3'-OSO3H) = NC(C(=O)O)[C@H](O)[C@@H](O)c1ccc(O)c(OS(=O)(=O)O)c1; Orn(4R-OH,5R-OH) = O=C([C@H](C[C@@H](O)[C@@H](O)N[*:3])N[*:1])[*:2]; X2 = CCCCCOc1ccc(-c2cc(-c3ccc(C(=O)*)cc3)no2)cc1; X3 = C[C@H]1CN([*:1])C(C(=O)[*:2])[C@H]1O; ξGln(3R-OH) = NC(=O)C[C@@H](O)C(N)C(=O)O; ξPro(4R-OH) = O=C(O)C1C[C@@H](O)CN1; ξThr(3R) = C[C@@H](O)C(N)C(=O)O
# Experiment: Cytotoxicity counterscreen for inhibitors of SARS-CoV-2 cell entry (AID 1645845); further: nearly all actives have a fitted effect of over 50% in size
# Conditions: cell viability (SARS-CoV-2 entry assay cells); series mostly up to 57.1 µM; activity change, negative = cytotoxicity: at the top concentration
# Description: Assay Provider: Wei Zheng, Ph.D.
# National Center for Advancing Translational Sciences, National Institute of Health, Rockville, MD.
# SARS-CoV-2 spike protein, within the viral envelope, mediates viral attachment and infection of host cells. The SARS-CoV-2 spike protein specifically binds to the host receptor ACE2 (Angiotensin-converting enzyme 2). This interaction promotes endocytosis of the viral particle, additional events lead to viral-host cell membrane fusion and release of the viral contents, allowing viral replication.
# While SARS-CoV-2 requires BSL-3 facilities for live virus work, pseudo-typed partices (PP) that incorporate SARS-CoV-2 spike proteins without replication elements could facilitate studies on viral entry mechanisms in a BSL-2 setting. This PP cell entry assay could also enable screening of small molecule compound libraries in BSL-2 setting to identify inhibitors of SARS-CoV-2 cell entry. To eliminate false positive compounds, ATP content cytotoxicity assay was screened in the same cell line.
# SEQUENCE No. (e.g., 1, 2, 3, etc.); […] (e.g., Cells, Incubation, Reagent, etc.); VALUE and DESCRIPTION.
# 1. Cells. Seed 1500 HEK293-ACE2 cells (Expi293F with stable expression of human ACE2) in 2 uL/well media (DMEM, 10% FBS, 1x L-glutamine, 1x Pen/Strep, 1 ug/ml puromycin) in white 1536-well assay plates (Greiner #782073).
# 2. Incubation. Incubate at 37 C with 5% CO2 overnight (~16 h).
# 3. Compounds. Dispense 23 nL/well compounds in DMSO via pin transfer.
# 4. Incubation. Incubate for 1 h at 37C 5% CO2.
# 5. Reagent. Dispense 2 uL/well of media (DMEM, 10% FBS, 1x L-glutamine, 1x Pen/Strep, 1 ug/ml puromycin).
# 6. Incubation. Incubate at for 48h at 37C 5% CO2
# 7. Reagent. Dispense 4 uL/well of ATPLite 1step luminescence assay reagent (PerkinElmer #6016739).
# 8. Incubation. Incubate for 15 min at room temperature.
# 9. Detection. Read luminescence signal (Viewlux plate reader, PerkinElmer). Data was normalized with wells containing cells as 100%, and wells without cells (media only control) as 0%.
# On the % scale 0 is the no-effect control and ±100 the full control effect; potency means the concentration at half of the fitted maximal effect.
Compound,Potency,outcome,"activity change, negative = cytotoxicity"
CNC1CCC(N(Cc2cccc(-c3ccncc3)c2)C(=O)c2sc3ccccc3c2Cl)CC1 (stereo not given),31.6 µM (active),–,–
COC(=O)C1C2CC3c4[nH]c5cc(OC)ccc5c4CCN3CC2CC(OC(=O)c2cc(OC)c(OC)c(OC)c2)C1OC (stereo not given),–,inactive,–
Nc1nc(N)c2nc(-c3cccc(O)c3)c(-c3cccc(O)c3)nc2n1,–,–,-12.1% (inactive)
C=Cc1c(C)c2cc3nc(cc4[nH]c(cc5nc(cc1[nH]2)C(C)=C5CCC(=O)O)c(CCC(=O)OC)c4C)[C@@]1(C)C3=CC=C(C(=O)OC)[C@H]1C(=O)OC,–,inactive,–
COc1cccc2c1C(=O)c1c(O)c3c(c(O)c1C2=O)C[C@@](O)(C(=O)CO)C[C@@H]3O[C@H]1C[C@H](N)[C@H](OC2CCCCO2)[C@H](C)O1 (stereo not given in full),12.6 µM (active),–,–
Cc1cnc(C(=O)O)c[n+]1[O-],–,inactive,–
NC(=O)c1ncn([C@@H]2O[C@H](CO)[C@@H](O)[C@H]2O)n1,inactive,–,–
O=C1NC(=O)C(c2cnc3ccccn23)=C1c1cn2c3c(cccc13)CN(C(=O)N1CCOCC1)CC2,–,–,-5.11% (inactive)
O=c1cc(-c2ccccc2)oc2cc(O)c(O)c(O)c12,–,–,-24.2% (inactive)
CN1c2cc(O)c(N=NC(N)=O)cc2CC1S(=O)(=O)O (stereo not given),inactive,–,–
C[Se]CC[C@H](N)C(=O)O,–,inactive [at 27.1 µM],–
O=C(CCCCCCC(=O)Nc1ccc([C@H]2O[C@@H](CSc3nc(-c4ccccc4)c(-c4ccccc4)o3)C[C@@H](c3ccc(CO)cc3)O2)cc1)NO,–,inactive [at 11.3 µM],–
O=C(CCc1ccc(O)cc1)c1c(O)cc(O)cc1O,–,–,-6.6% (inactive)
CC(C)Oc1ccc(C(=O)N[C@H](CNC(=O)CN(C)C)Cc2ccc(-c3cn4cccc([C@H](C)O)c4n3)cc2)cc1Cl,–,–,-15.3% (inactive)
COc1cc2nccc(Oc3ccc(NC(=O)NC4CC4)c(Cl)c3)c2cc1C(N)=O,inactive,–,–
CC1(C)OC(=O)C(OCC2CC2)=C1c1ccc(S(C)(=O)=O)cc1,–,inactive,–
OCCN(CCO)CCO,–,inactive,–
CCCNS(=O)(=O)Nc1ncnc(OCCOc2ncc(Br)cn2)c1-c1ccc(Br)cc1,inactive,–,–
CCC(c1ccc(O)cc1)C(CC)c1ccc(O)cc1 (stereo not given),–,–,-1.46% (inactive)
COc1cc(OC)c(NC(=O)Nc2cc(C)on2)cc1Cl,–,–,-0.776% (inactive)

Compound,Potency,outcome,"activity change, negative = cytotoxicity"
O=c1c(-c2ccc(O)cc2)coc2cc(O)ccc12,–,–,-0.636% (inactive)
O=c1cc(-c2ccccc2)oc2cc(O)cc(O)c12,–,–,-16.2% (inactive)
COc1cc(C[C@@H](CO)[C@H](CO)Cc2ccc(O)c(OC)c2)ccc1O,–,inactive,–
COc1cc2c(cc1Cc1cccc(Cl)c1F)c(=O)c(C(=O)O)cn2[C@H](CO)C(C)C,–,–,2.32% (inactive)
Nc1nc(OCc2ccccc2)c2[nH]cnc2n1,–,inactive,–
CN[C@@H](C)C(=O)N[C@H]1CN(C(=O)CC(C)C)CC[C@H]2CC[C@@H](C(=O)NC(c3ccccc3)c3ccccc3)N2C1=O,–,–,-23.6% (inactive)
CCNC(=O)[C@H]1O[C@@H](n2cnc3c(N)nc(NCCc4ccc(CCC(=O)O)cc4)nc32)[C@H](O)[C@@H]1O,–,inactive,–
CC(=O)O[C@H]1C[C@@H]2CC[C@H]3[C@H]4C[C@H]([N+]5(C)CCCCC5)[C@@H](OC(C)=O)[C@@]4(C)CC[C@@H]3[C@@]2(C)C[C@H]1[N+]1(C)CCCCC1,inactive,–,–
CCOC(=O)c1c(CSc2ccccc2)n(C)c2cc(Br)c(O)c(CN(C)C)c12,–,inactive,–
CN(C)CCCN1c2ccccc2CCc2ccccc21,–,–,-18.1% (inactive)
OC(CCN1CCCCC1)(c1ccccc1)C1CCCCC1 (stereo not given),–,inactive,–
CN(C)C(=O)[C@H](O)[C@H](Cc1ccccc1)NC(=O)c1cc2cc(Cl)ccc2[nH]1,–,inactive,–
Cc1ccccc1C(C(=O)NC1CCCCC1)N(C(=O)Cn1ccnc1C)c1cccc(F)c1 (stereo not given),–,–,-12.8% (inactive)
CCc1ccc(OCc2ccccc2C(=O)Nc2ccc3nc(C)cc(N)c3c2)cc1,15.8 µM (active),–,–
"CCCCCOc1ccc(-c2cc(-c3ccc(C(=O)N[C@H]4C[C@@H](O)[C@@H](O)NC(=O)C5[C@@H](O)[C@@H](C)CN5C(=O)C([C@H](O)CC(N)=O)NC(=O)C([C@H](O)[C@@H](O)c5ccc(O)c(OS(=O)(=O)O)c5)NC(=O)C5C[C@@H](O)CN5C(=O)C([C@@H](C)O)NC4=O)cc3)no2)cc1 (stereo partly drawn) (X2-[Orn(4R-OH,5R-OH)][ξThr(3R)][ξPro(4R-OH)][ξhTyr(3S-OH,4S-OH,3'-OSO3H)][ξGln(3R-OH)][X3]; lactam 1-C)",–,inactive [at 27.1 µM],–
CNC(C)CC1CCCCC1 (stereo not given),–,–,4.99% [at 85.7 µM] (inactive)
CC(=O)N1N=C(c2ccc(N)cc2)c2cc3c(cc2C[C@H]1C)OCO3,–,–,-3.07% (inactive)
C[C@@H]1CN(Cc2ccc(F)cc2)CCN1C(=O)COc1ccc(Cl)cc1NC(N)=O,2.51 µM (active),–,–
O=C(NC1CCOCC1)c1ccc(-c2cc(-c3cn[nH]c3-c3ccccn3)ccn2)cc1,–,–,5% (inactive)
Cc1ccc(NC(=O)c2cccc(N(C)C)c2)cc1NC(=O)c1ccc(O)cc1,–,–,-9.46% (inactive)
